Our source for the outcome and AC50 values is PubChem BioAssay (EPA / NIEHS).

One may read the AC50 as the midpoint of the concentration-response curve, whichever way the signal moves.

What all share (conditions): mRNA level, 48 h; actives raise or lower the signal
Read-out in test [1]: Broad substrate specificity ATP-binding cassette transporter ABCG2 (Homo sapiens) (UniProt Q9UNQ0)
The test is described as follows: LTEA_HepaRG_ABCG2: Life Technologies and Expression Analysis (LTEA) Assay for ABC Transporter (ABCG2) using HepaRG (AID 2283465). In short, it runs like this:
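ABCG2 transcript was quantified by TaqMan qRT-PCR against three housekeeping genes in HepaRG cells. Cells were treated in duplicate for 48 h across an 8-point half-log series up to 100 uM, with 0.5% DMSO vehicle. Gain or loss versus DMSO was fit.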

Read-out in test [2]: ATP-citrate lyase (ACLY), ACLY (gene 47)
The test is described as follows: LTEA_HepaRG_ACLY: Life Technologies and Expression Analysis (LTEA) Assay for ATP-citrate lyase (ACLY) using HepaRG (AID 2283466). In short, it runs like this:
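ACLY mRNA quantified by qRT-PCR on Fluidigm arrays against three housekeeping genes, after 48 h chemical treatment of HepaRG cells (top concentration 100 uM, half-log steps, 0.5% DMSO vehicle). Up- or down-regulation fitted relative to DMSO.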

Read-out in test [3]: Peroxisomal acyl-coenzyme A oxidase 1 (ACOX1) gene, ACOX1 (gene 51)
The test is described as follows: LTEA_HepaRG_ACOX1: Life Technologies and Expression Analysis (LTEA) Assay for Peroxisomal acyl-coenzyme A oxidase 1 (ACOX1) gene using HepaRG (AID 2283467). In short, it runs like this:
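ACOX1 transcript levels were quantified by TaqMan qRT-PCR against three housekeeping genes after 48 h chemical exposure of differentiated human HepaRG cells. Exposure used eight half-log steps topping at 100 uM, 0.5% DMSO vehicle, in duplicate. Bidirectional curve fits were made relative to DMSO.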

Read-out in test [4]: Alkaline Phosphatase, Placental (ALPP) gene, ALPP (gene 250)
Put plainly: LTEA_HepaRG_ALPP: Life Technologies and Expression Analysis (LTEA) Assay for Alkaline Phosphatase, Placental (ALPP) gene using HepaRG (AID 2283468).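 As to AC50: differentiated human HepaRG liver cells in serum-free induction medium.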 In outline:
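qRT-PCR readout of ALPP mRNA (Fluidigm TaqMan), normalized to ACTB/GAPDH/POLR2A, after 48 h chemical exposure of HepaRG cells; 8-point half-log series, top 100 uM, 0.5% DMSO vehicle. Bidirectional curve fit versus DMSO baseline.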

Read-out in test [5]: Bcl-2 (BAD) gene, BAD (gene 572)
The test is described as follows: LTEA_HepaRG_BAD: Life Technologies and Expression Analysis (LTEA) Assay for Bcl-2 (BAD) gene using HepaRG (AID 2283469). In outline:
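Read-out: qRT-PCR of BAD mRNA, normalized to three housekeeping genes. Human HepaRG cultures got 48 h chemical exposure in 0.5% DMSO, duplicate eight-point half-log series topping at 100 uM. Gain or loss of signal fitted versus DMSO vehicle.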

Read-out in test [6]: Bcl-2 (BAX) gene, BAX (gene 581)
The test is described as follows: LTEA_HepaRG_BAX: Life Technologies and Expression Analysis (LTEA) Assay for Bcl-2 (BAX) gene using HepaRG (AID 2283470). In outline:
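Cells were thawed, plated for 48 h, moved to serum-free induction medium and dosed for 48 h (highest concentration 100 uM, half-log steps, 0.5% DMSO). Total RNA was then analysed for BAX expression by qRT-PCR.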

Read-out in test [7]: adenosine kinase (ADK) gene, ADK (gene 132)
Put plainly: LTEA_HepaRG_ADK: Life Technologies and Expression Analysis (LTEA) Assay for adenosine kinase (ADK) gene using HepaRG (AID 2283471). In short, it runs like this:
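Read-out is ADK transcript level measured by qRT-PCR and normalised to three housekeeping genes. Cells are human HepaRG, dosed for 48 h at up to 100 uM in 0.5% DMSO. Gain or loss of signal is fitted against DMSO controls.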

Read-out in test [8]: Alpha-fetoprotein (AFP) gene, AFP (gene 174)
Put plainly: LTEA_HepaRG_AFP: Life Technologies and Expression Analysis (LTEA) Assay for Alpha-fetoprotein (AFP) gene using HepaRG (AID 2283472). In outline:
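Chemicals were tested on differentiated HepaRG cells for 48 hours at eight concentrations up to 100 uM, with 0.5% DMSO as vehicle. AFP expression was then quantified by qRT-PCR and analyzed for gain or loss relative to DMSO.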

Read-out in test [9]: BCL2L11 (gene 10018)
The test is described as follows: LTEA_HepaRG_BCL2L11: Life Technologies and Expression Analysis (LTEA) Assay for Bcl-2 (BCL2L11) gene using HepaRG (AID 2283473). In outline: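 HepaRG, 48 h exposure, 8-pt half-log series from 100 uM in 0.5% DMSO, duplicates; qRT-PCR (Fluidigm TaqMan) for BCL2L11, housekeeping-normalized; bidirectional curve fit relative to DMSO baseline.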

Read-out in test [10]: Apolipoprotein A-V (APOA5) gene, APOA5 (gene 116519)
Put plainly: LTEA_HepaRG_APOA5: Life Technologies and Expression Analysis (LTEA) Assay for Apolipoprotein A-V (APOA5) gene using HepaRG (AID 2283474). In outline:
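HepaRG, 48 h chemical exposure in serum-free induction medium, 8-pt half-log series (top 100 uM), 0.5% DMSO vehicle, duplicates. Readout: APOA5 mRNA by qRT-PCR, housekeeping-normalized; bidirectional fit vs DMSO baseline.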

Read-out in test [11]: Apoptosis regulator Bcl-2 (Homo sapiens) (UniProt P10415)
Put plainly: LTEA_HepaRG_BCL2: Life Technologies and Expression Analysis (LTEA) Assay for Bcl-2 gene using HepaRG (AID 2283475). In outline: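 Plated human HepaRG cells are exposed to test chemicals for 48 h across eight concentrations from 100 uM downward in half-log steps (0.5% DMSO). BCL2 expression is then measured by qRT-PCR with housekeeping normalisation and fitted bidirectionally against vehicle.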

Read-out in test [12]: Bcl-2 (BID) gene, BID (gene 637)
Put plainly: LTEA_HepaRG_BID: Life Technologies and Expression Analysis (LTEA) Assay for Bcl-2 (BID) gene using HepaRG (AID 2283476). In short, it runs like this: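 Cells are plated, cultured 48 h, switched to serum-free induction medium, then dosed 48 h (100 uM top, half-log steps, 0.5% DMSO). RNA is isolated and BID expression read by qRT-PCR.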

Read-out in test [13]: Caspase-3 (Homo sapiens) (UniProt P42574)
The test is described as follows: LTEA_HepaRG_CASP3: Life Technologies and Expression Analysis (LTEA) Assay for cysteine-aspartic acid protease (CASP3) using HepaRG (AID 2283477). In short, it runs like this:
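HepaRG, 48 h exposure, 8 conc. (top 100 uM, half-log steps, duplicate), 0.5% DMSO vehicle; qRT-PCR of CASP3 transcript, housekeeping-normalised (ACTB/GAPDH/POLR2A); bidirectional curve fit vs DMSO baseline.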

Read-out in test [14]: Cytochrome P450 (CYP24A1), CYP24A1 (gene 1591)
Put plainly: LTEA_HepaRG_CYP24A1: Life Technologies and Expression Analysis (LTEA) Assay for Cytochrome P450 (CYP24A1) using HepaRG (AID 2283478). In short, it runs like this:
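qRT-PCR read-out: CYP24A1 transcript levels normalized to three housekeeping genes, bidirectional curve fits against 0.5% DMSO baseline. Human HepaRG cells treated 48 h with chemicals at eight concentrations from 100 uM in half-log steps.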

Read-out in test [15]: Cytochrome P450 (CYP1A2), CYP1A2 (gene 1544)
The test is described as follows: LTEA_HepaRG_CYP1A2: Life Technologies and Expression Analysis (LTEA) Assay for Cytochrome P450 (CYP1A2) using HepaRG (AID 2283479). In outline:
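HepaRG, 48 h exposure, top 100 uM, half-log 8-pt, 0.5% DMSO vehicle, duplicates. Readout: TaqMan qRT-PCR of CYP1A2 mRNA, housekeeping-normalized (ACTB/GAPDH/POLR2A). Gain/loss fit relative to DMSO baseline.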

Read-out in test [16]: cysteine-aspartic acid protease (CASP8), CASP8 (gene 841)
The test is described as follows: LTEA_HepaRG_CASP8: Life Technologies and Expression Analysis (LTEA) Assay for cysteine-aspartic acid protease (CASP8) using HepaRG (AID 2283480). In outline:
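CASP8 transcript measured by TaqMan qRT-PCR with ACTB/GAPDH/POLR2A normalization, after 48 h chemical exposure of HepaRG cells in serum-free induction medium. Eight concentrations, top 100 uM, half-log steps, 0.5% DMSO vehicle; fits in both directions versus DMSO.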

Read-out in test [17]: Cytochrome P450 (CYP2B6), CYP2B6 (gene 1555)
Put plainly: LTEA_HepaRG_CYP2B6: Life Technologies and Expression Analysis (LTEA) Assay for Cytochrome P450 (CYP2B6) using HepaRG (AID 2283481). In short, it runs like this:
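Read-out is CYP2B6 mRNA by TaqMan qRT-PCR, normalized to three housekeeping genes and fitted bidirectionally against 0.5% DMSO baseline. Human HepaRG cells received test chemicals for 48 h, top concentration 100 uM, half-log dilutions.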

Read-out in test [18]: Cytochrome P450 2C19 (Homo sapiens) (UniProt P33261)
Put plainly: LTEA_HepaRG_CYP2C19: Life Technologies and Expression Analysis (LTEA) Assay for CYP2C19 using HepaRG (AID 2283482). In short, it runs like this:
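HepaRG, 48 h chemical exposure, 8-pt half-log series from 100 uM in 0.5% DMSO, duplicates. Readout: CYP2C19 mRNA by TaqMan qRT-PCR, housekeeping-normalized. Bidirectional fit vs DMSO baseline; phenobarbital 1mM as induction control.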

Read-out in test [19]: CYP2C8 (gene 1558)
The test is described as follows: LTEA_HepaRG_CYP2C8: Life Technologies and Expression Analysis (LTEA) Assay for CYP2C8 using HepaRG (AID 2283483). In outline: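 CYP2C8 expression measured by TaqMan qRT-PCR and normalized to three housekeeping genes. HepaRG cultures were treated for 48 h with an eight-point half-log series topping at 100 uM, vehicle 0.5% DMSO, duplicates; fitted both directions against DMSO.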

Read-out in test [20]: ABC Transporter (ABCC2), ABCC2 (gene 1244)
Put plainly: LTEA_HepaRG_ABCC2: Life Technologies and Expression Analysis (LTEA) Assay for ABC Transporter (ABCC2) using HepaRG (AID 2283464). In outline: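 qRT-PCR (TaqMan, Fluidigm array) read-out of ABCC2 mRNA, normalized to three housekeeping genes. Differentiated HepaRG cells were treated 48 h in serum-free induction medium with 8-point half-log series from 100 uM in 0.5% DMSO; curves fitted bidirectionally relative to DMSO.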

The structures appear in SMILES notation. Active and inactive are the calls of the source. The calls were made as follows: active = hit-call score of the fitted dose curve at least 0.9, where 1 is the maximum; inactive = score below 0.9.

Sequence of Apoptosis regulator Bcl-2 (Homo sapiens) (P10415 whole entry, looked up): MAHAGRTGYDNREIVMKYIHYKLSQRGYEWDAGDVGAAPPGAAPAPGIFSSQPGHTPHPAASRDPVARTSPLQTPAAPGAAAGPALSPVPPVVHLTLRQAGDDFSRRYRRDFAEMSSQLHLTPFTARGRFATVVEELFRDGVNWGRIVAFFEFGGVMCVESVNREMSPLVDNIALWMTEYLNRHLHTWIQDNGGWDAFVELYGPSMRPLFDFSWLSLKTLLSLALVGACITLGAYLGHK
Sequence of Caspase-3 (Homo sapiens) (P42574 whole entry, looked up): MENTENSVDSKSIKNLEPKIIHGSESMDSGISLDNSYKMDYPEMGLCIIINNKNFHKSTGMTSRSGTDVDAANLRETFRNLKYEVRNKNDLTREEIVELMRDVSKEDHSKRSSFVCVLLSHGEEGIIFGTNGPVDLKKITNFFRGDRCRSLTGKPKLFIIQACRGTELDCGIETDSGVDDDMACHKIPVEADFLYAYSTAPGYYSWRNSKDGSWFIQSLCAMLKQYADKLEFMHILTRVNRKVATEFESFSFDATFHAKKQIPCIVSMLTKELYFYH
Sequence of Cytochrome P450 2C19 (Homo sapiens) (P33261 whole entry, looked up): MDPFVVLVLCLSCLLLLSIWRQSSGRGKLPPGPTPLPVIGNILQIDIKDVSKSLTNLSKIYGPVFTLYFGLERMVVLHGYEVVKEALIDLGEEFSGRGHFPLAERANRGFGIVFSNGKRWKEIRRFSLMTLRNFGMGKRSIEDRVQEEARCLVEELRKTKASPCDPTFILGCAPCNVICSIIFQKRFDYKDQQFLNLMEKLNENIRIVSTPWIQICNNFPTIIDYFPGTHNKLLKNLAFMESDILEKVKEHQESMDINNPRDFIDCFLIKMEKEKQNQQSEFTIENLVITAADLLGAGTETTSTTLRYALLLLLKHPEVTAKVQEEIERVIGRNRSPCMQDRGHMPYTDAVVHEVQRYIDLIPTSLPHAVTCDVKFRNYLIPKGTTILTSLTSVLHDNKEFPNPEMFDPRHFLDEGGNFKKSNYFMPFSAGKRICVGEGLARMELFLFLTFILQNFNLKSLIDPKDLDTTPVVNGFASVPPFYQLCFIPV
Sequence of Broad substrate specificity ATP-binding cassette transporter ABCG2 (Homo sapiens) (Q9UNQ0 whole entry, looked up): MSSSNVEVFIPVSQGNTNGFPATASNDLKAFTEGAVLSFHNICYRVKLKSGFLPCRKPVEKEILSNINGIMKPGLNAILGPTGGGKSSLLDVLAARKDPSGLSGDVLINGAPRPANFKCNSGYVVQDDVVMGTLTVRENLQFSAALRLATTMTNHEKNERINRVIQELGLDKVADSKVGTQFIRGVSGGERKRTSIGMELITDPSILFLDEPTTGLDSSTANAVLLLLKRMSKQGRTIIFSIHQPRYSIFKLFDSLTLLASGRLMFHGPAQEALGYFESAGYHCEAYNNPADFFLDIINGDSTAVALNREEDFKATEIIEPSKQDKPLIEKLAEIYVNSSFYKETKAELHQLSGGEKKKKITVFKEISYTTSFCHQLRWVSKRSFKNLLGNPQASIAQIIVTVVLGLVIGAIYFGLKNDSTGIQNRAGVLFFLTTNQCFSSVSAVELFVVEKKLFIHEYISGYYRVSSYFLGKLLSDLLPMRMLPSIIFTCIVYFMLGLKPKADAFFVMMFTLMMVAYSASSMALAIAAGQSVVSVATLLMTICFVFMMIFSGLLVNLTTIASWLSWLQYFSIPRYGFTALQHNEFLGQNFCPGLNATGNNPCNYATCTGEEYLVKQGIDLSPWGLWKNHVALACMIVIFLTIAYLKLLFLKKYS

With `N#CSCSc1nc2ccccc2s1`, the call in test [1], in [2], in test [3], in [5], in [6] and in [7] was inactive. The molecule was classed as inactive in test [8], in [9], in test [10], in test [11], in test [12] and in [13]. In addition, the molecule was called inactive in test [15], in test [16], in test [17], in test [18] and in test [19]. For the same molecule, the AC50 in [4] is 40.3 µM (active); in test [14], 12.4 µM (active).
Regarding `CCC(C)OC(=O)N1CCCCC1CCO` (stereo unspecified), the outcome in [1], in test [2], in [3], in [4], in test [5] and in [6] was inactive. In addition, the result in test [7], in test [8], in test [9], in test [10], in test [11] and in test [12] was inactive. Moreover, the call in test [13], in test [14], in test [15], in test [16] and in test [19] was inactive. The AC50 in [17] was 35 µM (active); in [18], 50 µM (active).
Turning to `O=C(c1ccc(O)cc1O)c1ccc(O)cc1O`, the molecule was classed as inactive in test [20], in test [1], in [2], in test [3], in [4] and in [5]. The outcome in test [6], in test [7], in test [8], in test [9], in test [10] and in [11] was inactive. Also, the outcome in test [13], in test [14], in [15], in test [17], in [18] and in test [19] was inactive.
